# Laboratory results reported in PubChem BioAssay.
# Activity calls are given as the source filed them.
# How the values were obtained:
# [1] = system: PRMT1 (protein arginine N-methyltransferase 1); assay: small molecules binding arginine methyltransferase PRMT1 – biochemical, small-molecule microarray, 635 nm fluorescence, primary screen (AID 1088); settings: higher = more signal;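 note: binding of Prmt1 protein to compounds spotted on small-molecule microarray slides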
# [2] = growth effects on S. cerevisiae YJM789 – YJM789 clinical isolate, OD600, 24 h, basal, primary screen (AID 1089); settings: higher = more signal, called active from +8 up or from −8 down;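 note: growth of clinical yeast isolate S. cerevisiae YJM 789 seeded 1000 cells per well; test concentration not given here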
# [3] = S. pombe growth modifiers, basal conditions – strain 972, OD600, 24 h, no modulator, primary screen (AID 1090);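 note: basal condition with compound alone and no growth modifier present; test concentration not given here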; settings: S. pombe 972 growth, higher = more signal, called active from +8 up or from −8 down
# [4] = budding yeast growth modifiers under rapamycin – strain BY4716, OD600, 96 h, primary screen (AID 1091); note: test concentration not given here; settings: S. cerevisiae BY4716 + rapamycin, higher = more signal, called active from +8 up or from −8 down
# [5] = target: Torsin-1A-interacting protein 2 (Homo sapiens) (UniProt Q8NFQ8); assay: small molecules binding lysate-expressed LULL1 – cell lysate, human LULL1 lysate, 635/667 nm fluorescence, primary screen (AID 1092); settings: small-molecule microarray, hLULL1 lysate binding, 635 nm fluorescence; higher = more signal;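 note: probe is lysate of COS7 cells overexpressing human LULL1; score merges per-feature 667 nm fluorescence with signal-to-noise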
# Sequence of Torsin-1A-interacting protein 2 (Homo sapiens) (Q8NFQ8 whole entry, looked up): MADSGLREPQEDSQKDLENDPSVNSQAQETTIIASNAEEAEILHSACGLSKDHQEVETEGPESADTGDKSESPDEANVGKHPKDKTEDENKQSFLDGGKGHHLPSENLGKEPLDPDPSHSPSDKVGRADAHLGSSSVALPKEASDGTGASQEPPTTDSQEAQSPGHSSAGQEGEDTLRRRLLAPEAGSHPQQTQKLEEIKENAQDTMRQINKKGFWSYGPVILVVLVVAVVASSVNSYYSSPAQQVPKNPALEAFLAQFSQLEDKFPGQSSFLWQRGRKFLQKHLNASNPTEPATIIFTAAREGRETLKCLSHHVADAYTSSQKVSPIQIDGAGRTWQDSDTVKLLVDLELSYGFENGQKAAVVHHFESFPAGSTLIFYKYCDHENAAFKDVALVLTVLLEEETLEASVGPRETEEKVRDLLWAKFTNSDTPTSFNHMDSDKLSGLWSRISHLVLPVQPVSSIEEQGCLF
# [6] = optical density change of DRC41 E. coli – strain DRC41, OD650, 24 h, E. coli filamentation project, primary screen (AID 1093);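 note: MC1000 strain lacking acrAB efflux and sulA so SOS filamentation is blocked; test concentration not given here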; settings: E. coli DRC41 growth, higher = more signal, called active from +8 up or from −8 down
# [7] = probe aLefty2 binding to arrayed compounds – biochemical, biotinylated probe, 635/667 nm fluorescence, primary screen (AID 1094); settings: small-molecule microarray, higher = more signal;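 note: score merges spot fluorescence near 667 nm with spot signal-to-noise ratio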
# [8] = system: Noggin (protein binding on small-molecule microarray); assay: small molecules binding Noggin protein – biochemical, 635/667 nm fluorescence, primary screen (AID 1095); settings: 635 nm fluorescence, higher = more signal;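 note: score merges 667 nm feature fluorescence with signal to noise over triplicate slides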
# [9] = target: Neurogenic locus notch homolog protein 3 (Homo sapiens) (UniProt Q9UM47); assay: small molecules binding NOTCH3 protein – biochemical, 635/667 nm fluorescence, primary screen (AID 1096); settings: small-molecule microarray, 635 nm fluorescence, higher = more signal
# Sequence of Neurogenic locus notch homolog protein 3 (Homo sapiens) (Q9UM47 whole entry, looked up): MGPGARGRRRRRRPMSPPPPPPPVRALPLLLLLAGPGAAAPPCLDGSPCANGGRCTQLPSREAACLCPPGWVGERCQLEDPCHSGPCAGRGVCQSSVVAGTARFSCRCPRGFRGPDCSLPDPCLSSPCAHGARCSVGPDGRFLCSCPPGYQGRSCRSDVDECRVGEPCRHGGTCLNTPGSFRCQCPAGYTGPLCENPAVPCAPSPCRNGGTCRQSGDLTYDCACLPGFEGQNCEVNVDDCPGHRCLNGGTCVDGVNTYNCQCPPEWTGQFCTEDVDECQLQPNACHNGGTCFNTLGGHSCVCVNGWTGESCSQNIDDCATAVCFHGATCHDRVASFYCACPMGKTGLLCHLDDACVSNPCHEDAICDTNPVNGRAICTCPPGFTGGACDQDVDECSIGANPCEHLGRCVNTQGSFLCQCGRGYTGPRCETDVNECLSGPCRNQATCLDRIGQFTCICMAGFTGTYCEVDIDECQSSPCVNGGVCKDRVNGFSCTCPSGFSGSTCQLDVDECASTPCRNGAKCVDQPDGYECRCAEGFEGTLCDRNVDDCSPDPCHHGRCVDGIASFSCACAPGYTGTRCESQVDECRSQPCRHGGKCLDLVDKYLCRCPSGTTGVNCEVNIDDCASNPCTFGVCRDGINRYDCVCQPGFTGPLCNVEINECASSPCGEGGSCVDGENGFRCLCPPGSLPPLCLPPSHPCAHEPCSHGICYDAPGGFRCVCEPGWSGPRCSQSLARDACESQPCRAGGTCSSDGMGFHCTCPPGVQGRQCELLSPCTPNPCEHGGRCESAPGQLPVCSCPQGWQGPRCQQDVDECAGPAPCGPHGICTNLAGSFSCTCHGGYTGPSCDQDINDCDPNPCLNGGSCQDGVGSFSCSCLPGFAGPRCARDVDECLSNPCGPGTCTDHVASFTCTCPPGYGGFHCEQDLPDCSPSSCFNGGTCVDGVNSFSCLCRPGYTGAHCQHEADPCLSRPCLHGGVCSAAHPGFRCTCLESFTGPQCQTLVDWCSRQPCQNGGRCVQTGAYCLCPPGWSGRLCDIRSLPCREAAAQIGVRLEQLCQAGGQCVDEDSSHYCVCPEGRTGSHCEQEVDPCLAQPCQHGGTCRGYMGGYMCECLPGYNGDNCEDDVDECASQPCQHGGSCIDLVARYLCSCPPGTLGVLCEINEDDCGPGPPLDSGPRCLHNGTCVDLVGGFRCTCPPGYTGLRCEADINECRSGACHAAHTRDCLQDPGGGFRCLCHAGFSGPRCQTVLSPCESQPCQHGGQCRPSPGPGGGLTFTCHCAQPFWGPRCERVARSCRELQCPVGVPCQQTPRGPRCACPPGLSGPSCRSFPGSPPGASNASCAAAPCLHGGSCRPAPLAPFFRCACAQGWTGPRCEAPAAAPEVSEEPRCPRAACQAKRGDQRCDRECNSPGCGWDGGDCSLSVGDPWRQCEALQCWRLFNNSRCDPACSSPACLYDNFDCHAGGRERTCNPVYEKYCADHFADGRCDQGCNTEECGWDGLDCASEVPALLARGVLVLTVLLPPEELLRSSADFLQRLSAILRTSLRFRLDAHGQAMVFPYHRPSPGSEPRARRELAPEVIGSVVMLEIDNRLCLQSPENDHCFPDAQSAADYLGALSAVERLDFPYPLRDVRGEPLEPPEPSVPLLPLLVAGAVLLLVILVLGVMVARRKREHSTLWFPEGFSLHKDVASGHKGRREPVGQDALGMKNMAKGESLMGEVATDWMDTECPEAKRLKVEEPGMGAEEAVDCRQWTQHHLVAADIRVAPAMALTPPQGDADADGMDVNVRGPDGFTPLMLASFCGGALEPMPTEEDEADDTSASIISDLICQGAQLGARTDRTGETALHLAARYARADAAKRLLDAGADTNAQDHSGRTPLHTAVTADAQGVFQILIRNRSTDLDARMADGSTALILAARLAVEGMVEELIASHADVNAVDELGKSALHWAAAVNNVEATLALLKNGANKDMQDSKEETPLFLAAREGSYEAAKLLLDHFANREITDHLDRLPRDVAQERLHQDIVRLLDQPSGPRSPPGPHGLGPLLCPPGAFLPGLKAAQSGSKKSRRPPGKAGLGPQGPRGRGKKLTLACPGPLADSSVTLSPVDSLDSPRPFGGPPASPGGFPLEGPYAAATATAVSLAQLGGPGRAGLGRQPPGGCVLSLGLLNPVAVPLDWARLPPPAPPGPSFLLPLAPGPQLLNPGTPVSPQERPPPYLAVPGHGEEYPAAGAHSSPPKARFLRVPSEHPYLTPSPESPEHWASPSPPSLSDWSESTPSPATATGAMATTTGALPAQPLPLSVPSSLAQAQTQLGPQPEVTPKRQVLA
# [10] = probe aEGFR binding to arrayed compounds – biochemical, biotinylated probe, 635/667 nm fluorescence, primary screen (AID 1097); settings: small-molecule microarray, higher = more signal;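 note: probe is a biotinylated anti-EGFR antibody binding compounds printed on slides; score combines fluorescence near 667 nm and signal to noise of each spot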
# [11] = system: Plasmodium falciparum Sir2 (PF13_0152, Sir2A); assay: Plasmodium falciparum Sir2A binding compounds – biochemical, small-molecule microarray, 635 nm fluorescence, primary screen (AID 1098); settings: fluorescence 635 nm, higher = more signal;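 note: score merges spot fluorescence intensity with its signal-to-noise ratio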
# [12] = probe aDKK1 binding to arrayed compounds – biochemical, biotinylated probe, 635/667 nm fluorescence, primary screen (AID 1099); settings: small-molecule microarray, higher = more signal;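 note: score merges 667nm spot fluorescence with signal to noise across triplicate slides; reference of the scale not given here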
# [13] = probe aCHRDL2 binding to arrayed compounds – biochemical, biotinylated probe, 635/667 nm fluorescence, primary screen (AID 1100); settings: small-molecule microarray, higher = more signal
# [14] = change in splice reporter luminescence, either direction, cell-based, HEK293, spliceosome inhibition project, primary screen (AID 1101); settings: HEK293 splicing luciferase reporter, 24 h, higher = more signal, called active from +8 up or from −8 down;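 note: HEK293 cells carrying a splicing-competent luciferase reporter gene; test concentration not given here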
# [15] = target: Fibroblast growth factor 10 (Homo sapiens) (UniProt O15520); assay: compounds binding fibroblast growth factor 10 – biochemical, small-molecule microarray, 635 nm fluorescence, primary screen (AID 1102); settings: FGF10 binding, fluorescence 635 nm, higher = more signal
# Sequence of Fibroblast growth factor 10 (Homo sapiens) (O15520 whole entry, looked up): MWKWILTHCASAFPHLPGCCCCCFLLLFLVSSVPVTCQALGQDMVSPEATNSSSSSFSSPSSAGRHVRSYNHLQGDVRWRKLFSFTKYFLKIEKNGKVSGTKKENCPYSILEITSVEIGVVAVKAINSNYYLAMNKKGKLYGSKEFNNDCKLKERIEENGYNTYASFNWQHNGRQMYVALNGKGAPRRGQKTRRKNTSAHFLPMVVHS
# [16] = system: glycogen synthase kinase-3 (GSK3A per assay name; protocol says GSK3B); assay: compounds binding glycogen synthase kinase-3 – biochemical, small-molecule microarray, 635 nm fluorescence, GSK3A, primary screen (AID 1103); settings: fluorescence 635 nm, higher = more signal; note: the record names both GSK3A and GSK3B
# [17] = target: Epidermal growth factor receptor (Homo sapiens) (UniProt P00533); assay: compounds binding epidermal growth factor receptor – biochemical, small-molecule microarray, 635 nm fluorescence, primary screen (AID 1104); settings: EGFR binding, higher = more signal;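 note: score merges 667 nm emission intensity with spot signal to noise over triplicate slides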
# Sequence of Epidermal growth factor receptor (Homo sapiens) (P00533 whole entry, looked up): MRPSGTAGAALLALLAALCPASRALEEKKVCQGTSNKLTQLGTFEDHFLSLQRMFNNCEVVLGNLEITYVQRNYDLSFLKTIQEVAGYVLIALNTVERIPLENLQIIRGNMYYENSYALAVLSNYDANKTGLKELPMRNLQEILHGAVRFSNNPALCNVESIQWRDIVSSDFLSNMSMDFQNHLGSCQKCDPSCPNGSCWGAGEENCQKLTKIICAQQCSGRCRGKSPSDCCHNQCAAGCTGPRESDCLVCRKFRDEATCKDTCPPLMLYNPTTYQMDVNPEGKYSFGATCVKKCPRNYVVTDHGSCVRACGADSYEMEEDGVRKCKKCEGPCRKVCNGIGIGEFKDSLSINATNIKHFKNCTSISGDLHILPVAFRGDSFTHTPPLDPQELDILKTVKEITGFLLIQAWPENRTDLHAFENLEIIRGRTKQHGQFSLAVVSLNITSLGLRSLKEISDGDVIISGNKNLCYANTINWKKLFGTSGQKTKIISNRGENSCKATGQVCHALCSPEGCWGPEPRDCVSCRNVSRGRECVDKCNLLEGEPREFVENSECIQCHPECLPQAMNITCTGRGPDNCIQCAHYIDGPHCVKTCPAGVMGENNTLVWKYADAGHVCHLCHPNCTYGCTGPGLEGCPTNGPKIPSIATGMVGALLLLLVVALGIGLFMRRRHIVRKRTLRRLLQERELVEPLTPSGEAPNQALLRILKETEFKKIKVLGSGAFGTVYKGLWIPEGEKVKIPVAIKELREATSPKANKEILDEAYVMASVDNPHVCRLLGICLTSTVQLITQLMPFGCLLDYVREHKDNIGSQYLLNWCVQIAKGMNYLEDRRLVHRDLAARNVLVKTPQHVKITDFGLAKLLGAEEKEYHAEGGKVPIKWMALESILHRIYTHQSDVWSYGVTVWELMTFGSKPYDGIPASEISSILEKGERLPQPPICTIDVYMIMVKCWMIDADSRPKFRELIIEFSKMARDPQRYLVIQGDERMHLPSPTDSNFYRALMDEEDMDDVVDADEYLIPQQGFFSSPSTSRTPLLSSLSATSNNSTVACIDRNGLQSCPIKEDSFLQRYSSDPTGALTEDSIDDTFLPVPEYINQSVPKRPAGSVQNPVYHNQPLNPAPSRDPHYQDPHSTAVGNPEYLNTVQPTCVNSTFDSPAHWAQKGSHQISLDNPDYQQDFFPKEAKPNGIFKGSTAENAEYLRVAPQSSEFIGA
# [18] = target: Follistatin-related protein 3 (Homo sapiens) (UniProt O95633); assay: compounds binding follistatin-related protein 3 – biochemical, small-molecule microarray, 635 nm fluorescence, primary screen (AID 1105); settings: FSTL3 binding, higher = more signal;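 note: score merges emission near 667 nm and signal to noise per printed spot across three slides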
# Sequence of Follistatin-related protein 3 (Homo sapiens) (O95633 whole entry, looked up): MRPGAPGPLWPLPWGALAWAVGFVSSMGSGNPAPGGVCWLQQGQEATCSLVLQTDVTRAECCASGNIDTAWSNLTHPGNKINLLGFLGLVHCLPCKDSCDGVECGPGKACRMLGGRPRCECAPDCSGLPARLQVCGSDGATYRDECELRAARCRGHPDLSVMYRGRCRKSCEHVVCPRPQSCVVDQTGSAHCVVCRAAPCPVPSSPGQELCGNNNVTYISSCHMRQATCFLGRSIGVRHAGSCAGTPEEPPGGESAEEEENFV
# [19] = target: Dickkopf-related protein 1 (Homo sapiens) (UniProt O94907); assay: small molecules binding DKK1 protein – biochemical, small-molecule microarray, 635 nm fluorescence scan, primary screen (AID 1106); settings: higher = more signal;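 note: score merges emission near 667 nm with signal to noise over three replicate slides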
# Sequence of Dickkopf-related protein 1 (Homo sapiens) (O94907 whole entry, looked up): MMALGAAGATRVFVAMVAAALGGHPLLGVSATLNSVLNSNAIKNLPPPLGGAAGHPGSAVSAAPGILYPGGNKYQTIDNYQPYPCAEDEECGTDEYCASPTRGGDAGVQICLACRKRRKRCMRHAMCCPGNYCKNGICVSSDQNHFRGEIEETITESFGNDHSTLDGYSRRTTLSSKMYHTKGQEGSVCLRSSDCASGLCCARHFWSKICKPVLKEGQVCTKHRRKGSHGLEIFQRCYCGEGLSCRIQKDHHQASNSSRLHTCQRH
# [20] = system: Inhibin beta A chain (activin A); assay: small molecules binding activin A – biochemical, small-molecule microarray, 635 nm fluorescence scan, primary screen (AID 1107); settings: INHBA, higher = more signal;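 note: mouse activin A protein probed at 4.33 µg/mL on printed slides; score merges bound-protein fluorescence near 667 nm with spot signal-to-noise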
Structure (SMILES),composite z-score [1],z-score [2],z-score [3],z-score [4],composite z-score [5],z-score [6],composite z-score [7],composite z-score [8],composite z-score [9],composite z-score [10],composite z-score [11],composite z-score [12],composite z-score [13],z-score [14],composite z-score [15],composite z-score [16],composite z-score [17],composite z-score [18],composite z-score [19],composite z-score [20]
COc1ccccc1CN1C(=O)c2ccccc2[C@](Cc2ccccc2I)(C(=O)O)[C@@H]1c1ccc(CO)cc1,1.51,0.443 (inactive),0.812 (inactive),-0.0193 (inactive),2.45,1.28 (inactive),-0.0031,0.653,1,0.554,1.19,0.552,0.485,-0.498 (inactive),1.2,0.941,0.719,0.993,0.441,0.933
CCOC(=O)C[C@H]1[C@H](OC(=O)c2ccc(-c3ccccc3)cc2)[C@@H](NC(=O)CC(C)C)c2cc(OCCCO)ccc2N1C(=O)c1ccc2ccccc2n1,-0.069,-1.13 (inactive),-0.832 (inactive),-0.656 (inactive),1.15,-0.0583 (inactive),-0.145,0.481,0.753,-0.0828,0.988,-0.239,-0.39,-0.725 (inactive),0.636,0.0685,0.239,0.47,0.273,0.0746
[N-]=[N+]=NCc1ccccc1[C@H]1OC(c2ccc(OCCCO)cc2)=N[C@@]1(Cc1ccccc1N=[N+]=[N-])C(=O)NCC(O)CO (stereo not given in full),1.54,-0.527 (inactive),-0.451 (inactive),0.134 (inactive),3.52,-0.221 (inactive),0.0511,0.0758,1.09,0.0201,1.12,0.33,0.873,0.451 (inactive),0.903,1.13,-0.186,0.681,-0.308,0.317
COC(=O)[C@]1(CCS(=O)(=O)c2ccccc2)N=C(c2ccc(OCCCO)cc2)O[C@@H]1c1ccccc1N=[N+]=[N-],1.54,0.764 (inactive),-2.44 (inactive),35.7 (active),3.23,-1.29 (inactive),0.346,1.22,1.04,0.6,1.62,0.99,1.12,-0.571 (inactive),1.3,1.3,0.416,1.2,0.666,0.199
C=CC[C@@H](OC(=O)Nc1ccc(OC)cc1)c1ccc(O)c(F)c1,0.349,-23.4 (active),-20.3 (active),-2.74 (inactive),2.09,0.92 (inactive),-0.146,-0.488,-0.6,-0.241,1.69,-0.0015,0.74,-1.95 (inactive),-0.549,-0.363,-1.2,-0.741,-0.658,0.19
CC[C@@H]1O[Si](C(C)C)(C(C)C)c2c1cc(-c1cc(C)c(OC)c(C)c1)nc2-c1ccc(Oc2ccccc2)cc1,-0.0555,0.0662 (inactive),0.131 (inactive),-0.798 (inactive),-0.346,-0.333 (inactive),-0.123,0.0174,0.0178,-0.162,-0.551,0.825,-0.0144,-0.166 (inactive),0.0008,-0.732,-0.451,-0.452,-0.497,0.135
[N-]=[N+]=Nc1ccccc1C[C@]1(C(=O)NCC(O)CO)COC(c2ccc(OCCCO)cc2)=N1 (stereo not given in full),0.149,0.887 (inactive),-0.13 (inactive),0.69 (inactive),3.11,1.05 (inactive),0.23,-0.906,-1.26,0.58,0.989,0.72,1.18,0.173 (inactive),-0.582,-0.269,-0.603,-1.14,-0.975,1.16
CC(C)c1ccc(NN2C(C(O)c3ccc(F)cc3)C=CC3C(=O)N(c4ccccc4)C(=O)C32)cc1 (stereo not given),1.47,1.22 (inactive),0.842 (inactive),0.159 (inactive),3.57,-1.01 (inactive),-0.0865,-0.101,1.03,0.0182,1.28,0.47,0.775,-0.548 (inactive),1.07,0.275,0.3,1.37,-0.0647,0.869
C=CCNC(=O)[C@@H]1[C@H]2C(=O)O[C@H](c3ccccc3)[C@H](c3ccccc3)N2[C@H](c2ccc(OCCO)cc2)[C@@]12C(=O)N(C(=O)OCCOC)c1ccc(C#Cc3ccc(OC)cc3)cc12,1.49,1.59 (inactive),1.77 (inactive),6.26 (inactive),3.13,0.361 (inactive),0.0645,1.23,1.05,-0.0974,1.29,0.0181,0.299,-1.33 (inactive),0.753,1.27,0.356,1.34,0.489,0.688
CCCCC=C[C@@H](NC(=O)OCc1ccccc1Cl)c1ccccc1,1.48,0.952 (inactive),1.18 (inactive),2.28 (inactive),2.9,-1.48 (inactive),1.09,1.34,1.02,0.98,0.732,1.53,1.09,0.233 (inactive),0.431,1.29,0.566,1.19,-0.193,0.709
